Shown are actives, neighbours in structure and some others; about 5.7% of the full set was active somewhere.
KB-3-1 tox: kills parental KB-3-1 adenocarcinoma cells. KB-3-1 viability, CellTiter-Glo ATP luminescence, 72 h. Potency, µM (highest dose often 46.1 µM), usual class: cytotoxic. 400,000 tested, 1.4% active. AID 1347075; further: nearly all actives have a fitted effect of over 60% in size
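Luminescent ATP read-out (CellTiter-Glo) measures survival of drug-naive KB-3-1 cells after 72 h compound exposure at 37 °C. Titration series was screened from lowest to highest concentration, with DMSO vehicle plates as background controls.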
HT1080NT lethal: kills 2HG-producing HT-1080-NT fibrosarcoma cells. AID 686970. Potency, µM (highest dose often 46.1 µM), inactives show at the highest dose activity, negative = less viability, most hits filed as cytotoxic. HT-1080-NT fibrosarcoma viability, CellTiter-Glo ATP luminescence, 48 h. 360,000 tested, 1.6% active;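 further: NT is the 2HG producing partner of a matched IDH1 knockdown line; 0% = DMSO-treated cells and -100% = media-only wells without cells; nearly all actives have a fitted effect of over 55% in size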
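Toxicity toward the 2HG-producing NT line was scored as %Activity, normalised to DMSO and no-cell wells, from CellTiter-Glo luminescence after 48 hours' treatment.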
HT1080 IDH1KD tx: HT-1080 IDH1 knockdown cell toxicity (counter line) | HT-1080 IDH1 knockdown viability, ATP luminescence, 48 h | Potency, µM (titrated, usually from 46.1 µM), for inactives: at the top dose activity, negative = toxicity, hits mostly cytotoxic | 360,000 tested, 2% active;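 further: 0% = DMSO wells and -100% = cell-free medium wells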
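In this qHTS, HT-1080 cells depleted of IDH1 are exposed for 48 h at 37 °C to compound titrations. Toxicity is scored from CellTiter-Glo luminescence, with DMSO as full viability and medium alone as none.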
KB-V1 MDR tox: kills drug-selected multidrug resistant KB-V1 cells; KB-V1 MDR cells viability, CellTiter-Glo, 72 h; Potency, µM (series often up to 46.1 µM), most hits filed as cytotoxic; 400,000 tested, 3.4% active; AID 1347076; further: nearly all actives have a fitted effect of over 60% in size
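Following 72 h at 37 degrees C with compound, KB-V1 cell viability was read by CellTiter-Glo luminescence, medium being phenol-red-free DMEM plus 10% FBS; concentration-response parameters came from normalized, curve-fitted qHTS data.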
Active calls of the source: *; i = inactive; ? = inconclusive; nt = no result shown. The call rests on the fitted dose curve; in most records, active means well fitted curve in the direction sought with a large enough effect; inconclusive means small, poorly fitted or top-dose-only effect, or another doubt; inactive means no such curve, though single readings can be large; an effect the other way counts as inactive or inconclusive. Unless noted, on the % scale 0 is the no-effect control and ±100 the full control effect; potency means the concentration at half of the fitted maximal effect.

SMILES	KB-3-1 tox	HT1080NT lethal	HT1080 IDH1KD tx	KB-V1 MDR tox
CCn1nnnc1Sc1nc(C)nc2scc(-c3ccccc3)c12	13µM*	nt	nt	i
Cc1ccccc1CN(c1ccc(C(=O)NCCC2=CCCCC2)cc1)S(C)(=O)=O	?	-3.5%	-11.4%	13µM*
O=C(c1ccco1)N1CCN(c2ncnc3c2nnn3Cc2ccccc2Cl)CC1	i	2.0%	-17.4%	5.8µM*
CCn1c(COc2ccccc2C)nnc1SCC(=O)Nc1ccc2c(c1)OCCO2	i	5.5%	0.0%	4.61µM*
N=c1c2c(ncn1CCCO)Oc1ccc3ccccc3c1C2c1ccccc1 (configuration not stated)	i	?	?	i
CCCCOC(=O)c1ccc(NC(=O)Cc2coc3ccc(C(C)C)cc23)cc1	i	nt	nt	i
COc1cc(OC)c(NS(=O)(=O)c2ccc3c(c2)NC(=O)CCS3)cc1Cl	18.4µM*	nt	nt	?
COCCNC(=O)CSc1nc2ccccc2c(=O)n1CCCC(=O)NCc1ccccc1	i	-0.8%	7.3%	16.4µM*
COc1cc(NS(=O)(=O)c2ccc(C)cc2)c2ncccc2c1	9.2µM*	-29.8%	?	?
Clc1ccc2nc(Nc3ccccc3Cl)nc(-c3ccccc3)c2c1	i	nt	nt	i
COc1ccc2cc(/C=N/O)c(Cl)nc2c1	i	-16.3%	-9.0%	?
CCCc1nnc(NC(=O)Cc2coc3ccc(C)cc23)s1	i	nt	nt	i
CCOC(=O)c1cnc2ccc(OC)cc2c1NCc1ccccc1	i	-0.1%	-3.6%	3.66µM*
CCc1ccc(/C=N/NC(=O)c2cc(-c3ccccc3OC)nc3ccccc23)s1	?	-14.2%	-10.1%	i
Cc1cc2n(n1)CCCN2C(=O)Nc1cccc(C)c1C	i	nt	nt	i
CCc1ccc2oc(-c3ccc(OC)cc3)cc(=Nc3cccc(C(=O)O)c3)c2c1	i	-3.8%	-19.6%	i
Cc1ccc(Cl)cc1N1CCN(C(=O)c2cc3c(=O)n(C)c4ccccc4c3n2C)CC1	?	2.1%	5.5%	2.59µM*
Cc1ccc(N2CCN(S(=O)(=O)c3ccc4c(c3)CC(=O)N4)CC2)cc1	i	nt	nt	i
COc1cc(C(=O)Nc2nonc2-c2ccc(C)c(C)c2)cc(OC)c1OC	i	nt	nt	i
Cc1ccccc1C(=O)Nc1cccc(NC(=O)c2ccc(C(C)(C)C)cc2)c1	?	nt	nt	i
COc1ccc(CCNc2cc(N3CCN(C(=O)c4ccccc4F)CC3)ccc2[N+](=O)[O-])cc1OC	i	-1.9%	?	?
Cc1cc(Cl)ccc1OCc1cc(=O)n2c3c(sc2n1)CCCC3	i	nt	nt	i
COc1ccc(/C=C/C(=O)Nc2ccc3c(c2)CCC3)cc1OC	i	-0.8%	-13.8%	20.6µM*
COc1ccc(NC(=O)CSc2nnc(Cc3cccn3C)n2CCc2ccccc2)cc1OC	i	7.9%	1.5%	14.6µM*
CCN(c1ccccc1)S(=O)(=O)c1ccc2[nH]cc(C(=O)NCc3ccc(C)cc3)c(=O)c2c1	i	nt	nt	i
SMILES	KB-3-1 tox	HT1080NT lethal	HT1080 IDH1KD tx	KB-V1 MDR tox
CC(C)S(=O)(=O)C1=NSC2=NC(=O)/C(=C\c3ccc(-c4ccccc4)o3)C(=N)N21	i	-2.5%	-0.3%	16.4µM*
Cc1oc(-c2ccccc2F)nc1CS(=O)(=O)CC(=O)N1CCN(c2ccc(Cl)cc2)CC1	16.4µM*	nt	nt	i
CCOc1cc(C#N)c(NC(=O)c2cccnc2Cl)cc1OCC	i	15.3%	26.1%	i
CCOc1ccc(NC(=O)c2c(C)nn(-c3ccc(F)cc3)c2-n2cccc2)cc1	i	nt	nt	i
O=C(Nc1cc2ccc(O)cc2oc1=O)c1ccccc1	i	nt	nt	i
CCCCCCn1cc(C(=O)O)c(=O)c2cc(F)c(N3CCN(C(=O)OCC)CC3)cc21	i	8.9%	8.4%	2.06µM*
CCOC(=O)c1ccc(NC(=O)c2ccc3c(c2)c(C)c(C)n3Cc2ccc(F)cc2)cc1	i	nt	nt	i

Source: PubChem BioAssay (National Center for Advancing Translational Sciences (NCATS))
